This passage reports growth results from PubChem BioAssay (NCI).

Some test systems named below: NCI-H23 lung; NCI-H226 lung; NCI-H322M lung; HOP-62 NSCLC; HOP-92 NSCLC; NCI-H522 lung; A549/ATCC NSCLC; 786-0 renal; COLO 205 colon; DU-145 prostate; K-562 leukemia; MALME-3M melanoma; MDA-MB-231 breast; SF-268 CNS; SF-295 CNS; SF-539 CNS; UACC-257 melanoma; M14 melanoma; RXF 393 renal; NCI-H460 lung.
What all share (assay): NCI-60 one-dose screen, 48 h (100 = growth as untreated, 0 = no growth, -100 = all killed)
Settings in all cases: 10 µM unless noted

This is part of a sample that, as a whole, favours compounds with a hit. Of some 83,000 tested, about 20% had one in any assay.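 Negative percent growth values reflect cell death: -40 means 40% of the cells present at the start died, and -100 means all died.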 A number with no mark means an inactive call. Active and inactive are the calls of the source. Rule for the calls: active = growth percent below 10; inactive = the rest.

Consider `Cc1nc2sc(C(=O)Nc3ccccc3)c(N)c2cc1C(=O)c1ccc(C(F)(F)F)cc1`, for which the growth in the experiment with NCI-H23 lung was 93.5%; in the experiment on NCI-H226 lung it was 99.6%; in the experiment with NCI-H322M lung it was 102%; in the experiment on HOP-62 NSCLC, 91.1%; with HOP-92 NSCLC it was 116%; in the experiment with NCI-H522 lung it was 89.1%. The growth was 42.8% with A549/ATCC NSCLC; 95.3% in the experiment on 786-0 renal; 104% with COLO 205 colon; 106% in the experiment on DU-145 prostate; 101% in the experiment with K-562 leukemia; 101% with MALME-3M melanoma. Further, the growth in the experiment with MDA-MB-231 breast is 101%; in the experiment with SF-268 CNS it was 101%; with SF-295 CNS, 94.2%; in the experiment with SF-539 CNS, 93.5%; in the experiment on UACC-257 melanoma it was 101%; in the experiment on M14 melanoma, 93.4%.
Take `CN1C(=O)N(C)C2NC(N/N=C/c3ccccc3)=NC21` (stereo unspecified): the growth in the experiment with NCI-H23 lung is 100%; in the experiment on NCI-H226 lung it was 95%; with NCI-H322M lung, 94.5%; with HOP-62 NSCLC, 94.5%; in the experiment with HOP-92 NSCLC it was 102%; with NCI-H522 lung it was 104%. The growth is 104% in the experiment with 786-0 renal; 106% in the experiment with COLO 205 colon; 108% in the experiment with DU-145 prostate; 107% in the experiment on K-562 leukemia; 97.9% with MALME-3M melanoma; 104% in the experiment on MDA-MB-231 breast. Also, the growth was 99.8% with SF-268 CNS; 101% in the experiment with SF-295 CNS; 94.9% with SF-539 CNS; 98.8% in the experiment with UACC-257 melanoma; 98.8% in the experiment with M14 melanoma.
In the case of `C(=N\Nc1ncc(-c2cc3cc4c(cc3o2)OCO4)s1)/c1c[nH]c2ccccc12`, the growth in the experiment on NCI-H23 lung is -25.8% (active); with NCI-H226 lung, -56.3% (active); in the experiment with NCI-H322M lung, 26.7%; in the experiment with HOP-62 NSCLC, -18.4% (active); with HOP-92 NSCLC, -0.218% (active); in the experiment on NCI-H522 lung it was -42.2% (active). The growth in the experiment on A549/ATCC NSCLC was -38.6% (active); in the experiment on 786-0 renal, -40% (active); in the experiment on COLO 205 colon, -28.8% (active); in the experiment with DU-145 prostate, -41.3% (active); with K-562 leukemia, 4.08% (active); in the experiment on MALME-3M melanoma, -45.6% (active). Also, the growth in the experiment with MDA-MB-231 breast is -27% (active); with SF-268 CNS, -34.6% (active); in the experiment with SF-295 CNS, -41.1% (active); in the experiment with SF-539 CNS, -80% (active); in the experiment on UACC-257 melanoma, 3.52% (active); in the experiment on M14 melanoma, 16.6%.
As to `CC(C)C1C2=C(NCCN1C(=O)Cc1ccccc1)C(C)(C)N(Cc1ccccc1)C2=O` (stereo unspecified), the growth in the experiment on NCI-H23 lung is 97.4%; in the experiment with NCI-H226 lung, 104%; with NCI-H322M lung, 99.2%; in the experiment on HOP-62 NSCLC it was 91.9%; in the experiment on HOP-92 NSCLC, 93.6%; with NCI-H522 lung, 93.6%. Further, the growth in the experiment with A549/ATCC NSCLC is 100%; in the experiment on 786-0 renal, 97.3%; in the experiment on COLO 205 colon, 100%; with DU-145 prostate, 104%; with K-562 leukemia it was 96.5%; with MALME-3M melanoma it was 98.3%. Moreover, the growth in the experiment on MDA-MB-231 breast is 98.2%; with RXF 393 renal, 98.3%; with SF-268 CNS it was 102%; in the experiment on SF-295 CNS, 99.5%; in the experiment with SF-539 CNS, 107%; in the experiment with UACC-257 melanoma, 96.7%. Further, the growth with M14 melanoma is 103%.
Take `Cc1nccc2c3ccc(OCc4cn(-c5ccc(Cl)cc5)nn4)cc3n(CCCc3ccccc3)c12`: the growth in the experiment on NCI-H23 lung is 70.5%; with NCI-H226 lung it was -10.9% (active); in the experiment with HOP-62 NSCLC, 6.51% (active); in the experiment on NCI-H460 lung it was 14.4%; in the experiment with HOP-92 NSCLC it was 26.6%; in the experiment with NCI-H522 lung it was 46.6%. The growth in the experiment with A549/ATCC NSCLC was 4.77% (active); with 786-0 renal, -72.6% (active); in the experiment on COLO 205 colon it was -3.42% (active); in the experiment with DU-145 prostate, 27.6%; with K-562 leukemia, 11.1%; with MALME-3M melanoma it was -7.83% (active). In addition, the growth with MDA-MB-231 breast is 27.4%; in the experiment with RXF 393 renal it was -2.27% (active); in the experiment on SF-268 CNS, -5.93% (active); with SF-295 CNS, 8.27% (active); with SF-539 CNS it was -16.5% (active); with UACC-257 melanoma, -34.6% (active). For the same molecule, the growth in the experiment with M14 melanoma was -73.2% (active).
On to `O=C1OC(=O)C2C1CC=CC2c1ccccc1` (stereo unspecified), for which the growth was 84.7% in the experiment with NCI-H23 lung; 90.6% with NCI-H226 lung; 102% with NCI-H322M lung; 78.8% in the experiment on HOP-62 NSCLC; 85.3% in the experiment with HOP-92 NSCLC; 88% in the experiment on A549/ATCC NSCLC. The growth in the experiment on 786-0 renal was 94.9%; with COLO 205 colon, 93.7%; in the experiment with DU-145 prostate, 94%; with MALME-3M melanoma it was 78.8%; with MDA-MB-231 breast it was 93.7%; in the experiment on RXF 393 renal, 102%. Besides, the growth was 91.1% in the experiment on SF-268 CNS; 95.8% with SF-295 CNS; 88.3% with SF-539 CNS; 107% in the experiment on UACC-257 melanoma; 97.4% with M14 melanoma.
For `C#Cc1cccc(NC(=O)Nc2ccc(NC(=O)CCl)cc2)c1`, the growth is -66.6% [8.25 µM] (active) in the experiment on NCI-H23 lung; -27.4% [8.25 µM] (active) with NCI-H226 lung; 86.8% [8.25 µM] in the experiment on NCI-H322M lung; -6.94% [8.25 µM] (active) in the experiment with HOP-62 NSCLC; -66.5% [8.25 µM] (active) with HOP-92 NSCLC; -70.8% [8.25 µM] (active) in the experiment on NCI-H522 lung. The growth is 45.3% [8.25 µM] in the experiment on A549/ATCC NSCLC; -71.5% [8.25 µM] (active) in the experiment with 786-0 renal; -58.2% [8.25 µM] (active) in the experiment on COLO 205 colon; 22.3% [8.25 µM] with DU-145 prostate; 3.37% [8.25 µM] (active) with K-562 leukemia; -80.5% [8.25 µM] (active) in the experiment on MALME-3M melanoma. In addition, the growth was -72.6% [8.25 µM] (active) with MDA-MB-231 breast; -82.9% [8.25 µM] (active) with SF-268 CNS; 79.5% [8.25 µM] with SF-295 CNS; -99.6% [8.25 µM] (active) in the experiment with SF-539 CNS; 35.1% [8.25 µM] in the experiment on UACC-257 melanoma; 4.51% [8.25 µM] (active) in the experiment on M14 melanoma.
